An excerpt weighted towards active compounds, which were near 4.1% of everything screened.
DAX1 inh-1 = inhibitors of human orphan nuclear receptor DAX1 (NR0B1). P51843. HEK293 Gal4-DAX1 luciferase reporter, luminescence. inhibition, % at 6.75 µM. 340,000 compounds, 0.99% hits. AID 504766;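 active = inhibition above the mean over all tested compounds plus 3 SD, cut at about 4.2% in these data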;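 note: inhibition shows as a rise in luminescence from relieved DAX1 repression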
Target sequence (P51843 207-470 limits assumed): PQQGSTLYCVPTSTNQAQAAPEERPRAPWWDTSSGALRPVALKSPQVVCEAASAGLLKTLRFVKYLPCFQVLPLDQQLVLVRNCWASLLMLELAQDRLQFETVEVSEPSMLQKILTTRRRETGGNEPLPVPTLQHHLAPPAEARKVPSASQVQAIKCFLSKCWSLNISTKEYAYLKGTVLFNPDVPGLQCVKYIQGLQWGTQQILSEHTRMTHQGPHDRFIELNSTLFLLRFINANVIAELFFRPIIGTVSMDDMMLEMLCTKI
ssDAF12 agonist = S. stercoralis DAF-12 activation, primary screen. HEK293 ssDAF-12/GRIP1 lit1-tk-luc reporter, luminescence; % of 3 µM dafachronic acid response. activation, % at 6.8 µM. 370,000 compounds, 1% hits. AID 652126;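 active = activation above the mean over all tested compounds plus 3 SD, cut at about 0.9% in these data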
hgDAF12 agonist = activates the H. glycines DAF-12 receptor ligand-binding domain; HEK293 GAL4-hgDAF12 UAS-luciferase reporter, agonist luminescence; normalized to butyrate control; activation, % at 6.8 µM; 370,000 compounds, 1.8% hits; AID 687014;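 active = activation above a cutoff set at the mean of all screened compounds plus 3 SD, cut at about 10% in these data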
DAX1 inh-2 = DAX1 (NR0B1) inhibition, primary screen; HEK293T StAR-luciferase reporter, SF-1/DAX-1 repression relief; inhibition, % at 6.8 µM; 370,000 compounds, 1.1% hits;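 active = inhibition above the mean over all tested compounds plus 3 SD, cut at about 3.6% in these data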;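 note: higher inhibition means more luminescence from relief of DAX-1 repression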
hcDAF-12 act = activators of H. contortus DAF-12 nuclear receptor; HEK293 hcDAF-12 lit1-tk-luc reporter, luminescence; 0% DMSO, 100% Δ7-dafachronic acid; activation, % at 6.8 µM; 370,000 compounds, 1.4% hits;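 active = activation above the mean of all tested compounds plus 3 SD, cut at about 5.5% in these data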
Numbers stand for hits; 0 = inactive; - = no result shown.

SMILES	DAX1 inh-1	ssDAF12 agonist	hgDAF12 agonist	DAX1 inh-2	hcDAF-12 act
Cc1[nH]c2ccccc2c1-c1csc(NC(=O)CSCCO)n1	5.5	0	0	0	0
O=C(CCNC(=O)c1ccccc1Cl)NCCCSc1ccccc1	0	0	0	0	0
COc1ccccc1NC(=O)COc1ccccc1	0	0	0	0	0
Cc1c(C(=O)Nc2nccs2)oc2ccc(F)cc12	0	1.6	0	0	6.3
CC1C(O)=C(c2nc3ccccc3[nH]2)C(=N)N1c1ccccc1 (centres undefined)	0	0	13.3	0	0
Cc1ccc(Cl)cc1N1CCN(C(=O)Cc2ccc(-n3c(=O)[nH]c4ccsc4c3=O)cc2)CC1	0	0	0	0	0
S=C(Nc1ccccc1Cl)N1CCCC1	0	0	0	0	0
Nc1ccccc1C(=O)NNc1c2ccccc2nc2ccccc12	0	0	0	0	6.4
O=C(O)C(c1ccccc1)c1ccccc1	0	0	0	0	0
O=P(OC1CCCCC1)(OC1CCCCC1)C(O)c1cccnc1 (centres undefined)	0	0	0	0	5.9
COc1ccc(NC(=O)c2ccc3nc[nH]c3c2)c(OC)c1	0	0	0	0	0
CC(=O)CC[C@H]1CC[C@]2(CCCN(C(=O)c3ccco3)C2)O1	-	0	0	0	0
Cc1cccc2nc(CSc3nnc4ccccn34)cn12	0	0	12	0	5.8
CSc1ccccc1OCc1cc(C(=O)NCc2cccc(C)n2)no1	0	0	11	0	0
COc1ccc(C(=O)Nc2cc(Cl)c(Br)cc2C(=O)O)cc1	-	0	0	-	0
O=C(Nc1nccs1)c1ccc(Cl)s1	0	0	0	0	0
COc1cccc(C(=O)CSc2nccn2C)c1	0	0	0	0	0
Brc1ccc(/C=N/Nc2ccc3ccccc3n2)cc1	0	0	0	0	0
Cc1cccc(C=NNc2cc(C)c3cccc(C)c3n2)n1	-	0	12	0	0
Cc1cccc(NC(=O)c2cnc3scc(C)n3c2=O)c1	0	0	0	0	0
C=CCn1c(SCC(=O)Nc2ccccc2OCC)nnc1-c1ccc(C(C)(C)C)cc1	-	0	0	0	0
CCOC(=O)CC1Sc2ccccc2NC1=O (centres undefined)	0	-	-	-	-
CCOC(=O)N1CCN(C(=O)C2CCN(C(=O)c3ccc(C(C)(C)C)cc3)CC2)CC1	4.4	0	0	0	0
CCN(CCn1cccn1)C(=O)CCc1nnc(CCCc2ccccc2)o1	0	1.0	13	0	0
Cc1ccccc1-c1nc(-c2cccnc2)no1	0	0	10	0	6.1
SMILES	DAX1 inh-1	ssDAF12 agonist	hgDAF12 agonist	DAX1 inh-2	hcDAF-12 act
COc1ccc(CCN2CCC(CN3C(=S)NC[C@@H]3Cc3ccccc3)CC2)cc1OC	-	0	0	0	0
C(#CSCc1ccccc1)SCc1ccccc1	4.3	0	0	0	0
Cc1c2ccncc2cc2c1[nH]c1ccccc12	0	0	11	0	0
CCN(Cc1ccncc1)C(=O)C(CO)c1ccccc1 (centres undefined)	0	0	11.5	0	0
Cc1ccc(SCC(=O)NCCc2ccccc2)cc1	0	1.7	0	0	0
CN(C)CCCN(C(=O)c1cc(Cl)sc1Cl)c1nc2cc3c(cc2s1)OCO3	0	0	0	4.1	0
Cc1c(NC(=O)c2ccc(NS(=O)(=O)c3ccc(F)c(F)c3)cc2)c(=O)n(-c2ccccc2)n1C	0	0	0	3.7	0
CCOC(=O)[C@]12CCCC=C1N(Cc1ccc(OC)cc1)C(=O)[C@@H]2CC(=O)NCCCOC	-	0	0	0	0
COc1ccc(OCC2CN(C3CCCC3)S(=O)(=O)CCO2)cc1 (centres undefined)	-	0	0	0	0
CCOC(=O)c1c(/N=C/c2ccc(OC)cc2O)sc2c1CCN(C)C2	0	0	0	0	0
CN(C)c1ccc(/C=C/c2ccncc2)cc1	0	0	0	0	0
O=C(Nc1nccs1)c1cc2c(s1)-c1ccccc1OC2	0	0	10	0	0
Cc1cc2nc(-c3cccc(Br)c3)c(CC3CCCCC3)n2c(C)c1Br	-	1.6	0	0	0
N#Cc1ccccc1NS(=O)(=O)c1cc2c3c(c1)CCC(=O)N3CCC2	0	0	0	0	0
COc1cc(OCc2ccccc2)c(CC(=O)O)c([N+](=O)[O-])c1	0	0	0	0	0
CCCOc1ccc(-c2nnc(-c3ccco3)o2)cc1	0	0	11	3.7	0
CC(C)c1ccc(S(=O)(=O)N2CCN(C(=O)C3CCCCC3)CC2)cc1	0	0	0	0	5.8
CC(=O)Nc1ccc(S(=O)(=O)N[C@@H](C)C(=O)OCc2ccc(Cl)cc2)cc1	0	0	0	0	0
CCOc1ccccc1-n1c(=O)c2ccccc2c2ccccc2c1=O	0	0	0	0	0
COc1cccc(C(=O)C[n+]2ccccc2/C=N/O)c1	0	1.2	0	0	0
COc1ccc(CN2C[C@@]3(O)CC[C@@H](O)[C@@H](OC)[C@@H]3[C@@]2(C)[C@H](O)CC=C(C)C)cc1	-	0	0	0	0
Cc1ncc([N+](=O)[O-])n1CC(=O)Nc1ccc(F)cc1F	0	0	0	0	0
Cc1cccnc1NC(=O)CNC(=O)c1sc2ccccc2c1Cl	0	0	0	0	0
COC(=O)[C@H](Cc1ccccc1)N1Cc2ccccc2Oc2cc(Br)ccc2S1(=O)=O	-	0	0	0	0
N#Cc1ccccc1OCC(=O)NC(=O)NCc1ccco1	7.0	0	11.3	0	0
SMILES	DAX1 inh-1	ssDAF12 agonist	hgDAF12 agonist	DAX1 inh-2	hcDAF-12 act
CCC1(C)Nc2ccccc2C(=O)N1O (centres undefined)	0	0	0	0	0
CC(=O)c1ccc(NC(=O)CSc2ccc(-c3ccc(-n4cccn4)cc3)nn2)cc1	0	0	0	0	0
N/C(=N\OC(=O)Cc1ccccc1)c1ccccn1	0	0	12	0	0
CCC(=O)N1N=C(c2ccc(NS(C)(=O)=O)cc2)CC1c1ccc(N(C)C)cc1 (centres undefined)	0	0	13	0	0
Fc1ccc(CSc2nnc3ccccn23)c(Cl)c1	0	0	0	4.2	0
COc1ccc(/C=C/C(=O)c2ccc(Cl)cc2)c(OC)c1	0	0	16	0	0
COc1ccc([C@H]2OC(=O)C[C@@H]2C(=O)N2CCCCC2)cc1OC	-	0	0	0	0
COc1cccc2c(NCc3ccccc3)nc(-n3c(N)nc4ccccc43)nc12	-	0	0	-	0
